Reference: PubChem BioAssay AID2551 (National Center for Advancing Translational Sciences (NCATS), 2010)
The campaign covered roughly 310,000 compounds. About 17,000 (5.5%) were called active. A call without a number means that no potency is given here. Another 11% or so got no clear call; they are omitted. The full list was thinned out, with actives kept by preference. Unmarked numbers belong to inactive results. Calls come from the whole dose curve; as a rule, active = well fitted inhibition curve with a large enough effect; inconclusive = small, poorly fitted or top-dose-only effect, or effect the other way; inactive = no such curve, though single readings can be large or run the other way.

These molecules were tested against Nuclear receptor ROR-gamma (Mus musculus) (UniProt P51450) (assay: qHTS for inhibitors of ROR gamma transcriptional activity). Conditions: Drosophila S2 Gal4-RORgamma UAS-luciferase reporter, 20 h; series mostly up to 53.6 µM.
Nuclear receptor ROR-gamma (Mus musculus), sequence (P51450 whole entry, looked up, the tested form may be a part): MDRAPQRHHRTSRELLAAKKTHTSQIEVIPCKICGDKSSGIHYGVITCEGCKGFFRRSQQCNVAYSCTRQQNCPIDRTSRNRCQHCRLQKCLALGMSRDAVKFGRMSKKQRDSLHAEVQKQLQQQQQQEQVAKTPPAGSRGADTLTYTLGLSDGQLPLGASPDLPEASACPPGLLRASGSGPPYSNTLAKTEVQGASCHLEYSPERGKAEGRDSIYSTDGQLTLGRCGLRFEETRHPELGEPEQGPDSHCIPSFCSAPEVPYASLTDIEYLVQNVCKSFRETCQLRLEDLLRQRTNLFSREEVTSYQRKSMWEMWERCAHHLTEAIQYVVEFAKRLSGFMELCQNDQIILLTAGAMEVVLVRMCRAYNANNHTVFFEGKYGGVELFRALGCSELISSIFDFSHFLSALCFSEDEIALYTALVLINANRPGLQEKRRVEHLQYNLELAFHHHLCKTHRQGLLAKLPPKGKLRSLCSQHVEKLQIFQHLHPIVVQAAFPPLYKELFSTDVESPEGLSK
Procedure, shortened: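 Read-out: Photinus luciferase luminescence; inhibitors lower reporter signal. Insect Schneider cells with Gal4-ROR gamma fusion under metallothionein promoter, UAS reporter; 700 uM final copper sulfate induction, 20 hr, ambient temperature.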
Note: nearly all actives have a fitted effect of over 60% in size.
Potency is the fitted concentration of half-maximal effect.

Question: With `O=C(c1ccccc1F)N(Cc1ccccc1)Cc1ccccc1` as the molecule, how does the Potency read?
Answer: inactive

Question: How did the Potency turn out when `O=C1NCC(=O)N(Cc2ccccc2)/C1=C/c1ccccc1` was run?
Answer: inactive

Question: With `CC(C)[C@@H](C(=O)O)N(Cc1cccc(CN([C@H](C(=O)O)C(C)C)S(C)(=O)=O)c1)S(C)(=O)=O` as the molecule, how does the Potency read?
Answer: inactive

Question: For `Cc1ccc(-c2nc3ccccc3[nH]2)cc1NC(=O)c1sc2ccccc2c1Cl`, which Potency is on record?
Answer: inactive

Question: With `COC(=O)c1sc2[nH]c(=S)n(N)c(=O)c2c1C` as the molecule, how does the Potency read?
Answer: 7.08 µM (active)

Question: `COc1ccccc1N1CCN(/N=C/c2ccc(O)cc2O)CC1` was tested. Which activity change, negative = inhibition did it give?
Answer: -15.8% [at 1.91 µM]

Question: Which Potency does the source give for `COc1cc(CO)ccc1OCC(=O)Nc1cccc2ccccc12` here?
Answer: inactive

Question: For `CCCCc1nc(SCC(=O)Nc2nnc(C(C)C)s2)n[nH]1`, which Potency is on record?
Answer: inactive

Question: Which Potency does the source give for `CC(=O)N/C(=N/c1nc(C)cc(C)n1)Nc1ccc(F)cc1F` here?
Answer: inactive

Question: With `Cc1cc(-c2ccc(S(=O)(=O)N3CCN(c4cccc(C(F)(F)F)c4)CC3)s2)on1` as the molecule, how does the Potency read?
Answer: inactive

Question: Which Potency does the source give for `CC(NC(=O)C1CCCN(S(=O)(=O)c2ccc(-n3cnnn3)cc2)C1)c1ccc(F)cc1` (stereo not drawn) here?
Answer: inactive

Question: Which Potency does the source give for `Cc1ccc(S(=O)(=O)Oc2ccc(/C=N/NC(=O)c3ccncc3)cc2)cc1` here?
Answer: inactive

Question: With `O=C(Nc1ccncc1)Nc1ccc(F)cc1` as the molecule, how does the Potency read?
Answer: inactive

Question: With `CCCN1CCn2c3c(c4cc(Br)ccc42)CCCC31` (stereo not drawn) as the molecule, how does the Potency read?
Answer: inactive

Question: How did the Potency turn out when `c1ccc(-c2noc(-c3cccs3)n2)nc1` was run?
Answer: 1.26 µM (active)

Question: With `CC(=O)Nc1ccc(Nc2ncnc3c2nnn3Cc2ccccc2Cl)cc1` as the molecule, how does the Potency read?
Answer: inactive

Question: With `Cc1ccc(-n2c(-c3ccc(Cl)cc3)n[nH]c2=S)cc1` as the molecule, how does the Potency read?
Answer: 3.16 µM (active)

Question: Which Potency does the source give for `Cc1cccc(C)c1N1C(=O)CN(Cc2ccccc2)C1=S` here?
Answer: inactive

Question: With `COc1ccc(CN2C(=O)C(C)S/C2=N/N=C/c2ccco2)cc1` (stereo not drawn) as the molecule, how does the Potency read?
Answer: inactive

Question: How did the Potency turn out when `CCOC(=O)c1c(S(=O)(=O)Nc2cccc(Cl)c2)c(C)n(C)c1C` was run?
Answer: inactive

Question: `Cc1onc(-c2ccccc2)c1C(=O)N1CCOCC1` was tested. Which Potency did it give?
Answer: inactive

Question: Which Potency does the source give for `COC(=O)C1=C(C)N(C)C(=S)NC1c1ccccc1` (stereo not drawn) here?
Answer: inactive

Question: With `Cc1n[nH]c(=O)n1-c1ccc(Oc2ccccc2)cc1` as the molecule, how does the Potency read?
Answer: 2.82 µM (active)

Question: For `O=C(O)c1[nH]c2ccccc2c1C(c1cccc(O)c1)c1c(C(=O)O)[nH]c2ccccc12`, which Potency is on record?
Answer: inactive

Question: For `COc1ccc(/C=C(\C#N)C(=O)ONC2=NCCCCC2)cc1`, which Potency is on record?
Answer: inactive

Question: `Cc1cccc(C(=O)NNC(=O)CSc2nnc(C(C)C)n2C)c1` was tested. Which Potency did it give?
Answer: inactive

Question: `COc1ccc(/C=C2/S/C(=N/N=C3\CC4CCC3(C)C4(C)C)NC2=O)cc1` (stereo not drawn) was tested. Which Potency did it give?
Answer: 10 µM (active)

Question: How did the Potency turn out when `COc1ccccc1NC(=O)CCN1CCN(c2ccc(Cl)cc2)CC1` was run?
Answer: inactive
